# Screening results as filed in PubChem.
# HT1080NT lethal: kills 2HG-producing HT-1080-NT fibrosarcoma cells; Potency, µM (series often up to 46.1 µM), inactives show at the top dose activity, negative = less viability, hits mostly cytotoxic; HT-1080-NT fibrosarcoma viability, CellTiter-Glo ATP luminescence, 48 h; 360,000 compounds, 1.6% hits;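 note: NT is the 2HG producing partner of a matched IDH1 knockdown line; potency is the fitted concentration of half-maximal effect; 0% = DMSO-treated cells and -100% = media-only wells without cells; nearly all actives have a fitted effect of over 55% in size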
#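 Read-out is CellTiter-Glo luminescence after 10 minutes at room temperature, following 48 hours' compound treatment of HT-1080-NT cells (750 cells/well, RPMI, 5% FBS, 37 degrees C).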
# IL1B secr inh: blocks inflammasome-driven IL-1 beta release. activity change, % at 57.5 µM. 360,000 compounds, 4.7% hits. THP-1 LPS/ATP IL-1B secretion, AlphaLISA, 16 h; stronger effect = lower value; in the data active = activity change below about -50%; inconclusive = mostly about -30% to -49%
#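 THP-1 cells pretreated 1 hr with compounds (up to 57.5 uM final), then stimulated with LPS (250 ng/mL final) plus ATP (1.25 mM final); secreted IL-1B measured by AlphaLISA after 16 hr, decreased signal indicating inhibition.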
# DT40 TDP1 no CPT: qHTS for Inhibitors of human tyrosyl-DNA phosphodiesterase 1 (TDP1): qHTS in cells in absence of CPT | 420,000 compounds, 15% hits | DT40 Tdp1-/- hTDP1 cells, no CPT, ATP luminescence, 48 h | Potency, µM (highest dose often 46.2 µM), without a hit: at the top dose activity change, negative = growth inhibition, usual class: inhibitors; note: potency is the fitted concentration of half-maximal effect; nearly all actives have a fitted effect of over 55% in size
#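 Growth of hTDP1-complemented DT40 Tdp1-knockout cells is measured by ATP luminescence after at least 48 hr compound exposure at 37 °C, with DMSO substituting for the 20 nM CPT used in the parallel screen.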
# HT1080 IDH1KD tx: kills HT-1080 cells with IDH1 knockdown; 360,000 compounds, 2% hits; HT-1080 IDH1 knockdown viability, ATP luminescence, 48 h; Potency, µM (series often up to 46.1 µM), for the others: at the top dose activity, negative = toxicity, most hits filed as cytotoxic; AID 686971;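 note: potency is the fitted concentration of half-maximal effect; 0% = DMSO wells and -100% = cell-free medium wells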
#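 HT-1080-IDH1KD cells (IDH1 knocked down), 750/well in RPMI with 5% FBS, treated with compound 48 h at 37 degrees C. Viability by CellTiter-Glo luminescence, normalised to DMSO and no-cell wells; concentration-response curves classed.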
# TDP1 cell CPT: DT40-hTDP1 cell growth loss with CPT. chicken DT40 Tdp1-/-;hTDP1 cells + 20 nM CPT, ATP luminescence, 48 h. Potency, µM (series often up to 46.2 µM), without a hit: at the highest dose activity change, negative = growth inhibition, most hits filed as inhibitors. 420,000 compounds, 12% hits; note: potency is the fitted concentration of half-maximal effect; nearly all actives have a fitted effect of over 55% in size
#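 Cell growth measured by CellTiter-Glo luminescence after a minimum 48 h, 37 C compound exposure with 20 nM CPT in Tdp1-knockout DT40 cells stably expressing hTDP1, seeded 400/well; qHTS titration format.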
# The depositor's hits bear a star; ? = inconclusive; . = no result shown; [ ] = another dose, or the depositor's remark. A selection: hits, their analogues and other compounds. The true share with any hit is near 19%. Unless noted, calls come from the whole dose curve; as a rule, active = well fitted curve in the direction sought with a large enough effect; inconclusive = small, poorly fitted or top-dose-only effect, or another doubt; inactive = no such curve, though single readings can be large; an effect the other way counts as inactive or inconclusive. Unless noted, % is set by controls: 0 for no effect and ±100 for the full control effect.
SMILES,HT1080NT lethal,IL1B secr inh,DT40 TDP1 no CPT,HT1080 IDH1KD tx,TDP1 cell CPT
CC(C)CN1CCC(=O)N([C@H](CO)Cc2ccccc2)CC1,16%,26,-13%,7%,8%
CCOc1ccc(Nc2oc(/C=C/c3cccc(OC)c3)nc2C#N)cc1,.,.,23µM*,.,?
CC(=O)c1ccc(NC(=O)Nc2ccc([N+](=O)[O-])cc2)cc1,18%,14,0%,14%,3%
Cc1nn(-c2ccccc2)c(Cl)c1C(=O)NC1CCCCC1,-1%,-17,-2%,6%,9%
Cn1nc(C(C)(C)C)cc1C(=O)N1CCCCC1c1cc(C(=O)NCc2cccnc2)no1 (stereo unspecified),6%,20,21µM*,8%,23µM*
O=C(c1n[nH]c2c1CCCC2)N1CCOc2ccc(C(O)C3CCCCC3)cc2C1 (stereo unspecified),.,.,-27%,.,-25%
COC(=O)[C@@H](Cc1c[nH]c2ccccc12)NCc1cccc(B(O)O)c1,2%,-2,-29%,-7%,-22%
CC(C)(C)c1ccc(C(=O)NCC(c2ccco2)S(=O)(=O)c2ccccc2)cc1 (stereo unspecified),.,.,23µM*,.,18µM*
O=C(c1cccs1)N(Cc1cccc(F)c1)C1CCS(=O)(=O)C1 (stereo unspecified),0%,10,24%,15%,-4%
COc1ccc(-c2nn(-c3ccccc3)cc2/C=N/N2C(=O)CSC2=S)cc1,25%,-106*,16µM*,2%,18µM*
COc1ccc(NC(=O)c2ccccc2NC(=O)C2CCCCC2C(=O)O)cc1 (stereo unspecified),7%,10,?,-3%,-22%
COc1ccc(-c2ccc(SCC(=O)Nc3cccc(C(C)=O)c3)nn2)cc1OC,0%,-86*,18µM*,-19%,13µM*
c1ccc2c(c1)nc(N1CCOCC1)c1ccccc12,-18%,1,-17%,-17%,-27%
CCc1ccc(CNC(=O)c2cc3c(=O)n(Cc4cccs4)ccc3nc2C)cc1,.,.,23µM*,.,18µM*
O=C(NCCOc1ccccc1Cl)c1cccc2c1C(=O)c1ccc(Cl)cc1S2(=O)=O,7%,-30,16µM*,7%,23µM*
CCSc1nnc(NC(=O)C(CC)(C(F)(F)F)C(F)(F)F)s1,?,-19,18µM*,?,?
Cc1c(C)n(CCCN(C)C)c2ncnc(NC3CCCCC3)c12,-21%,-53*,?,?,?
O=C(NCCc1ccccn1)c1c(-c2ccsc2)sc2ccccc12,-3%,41,?,2%,?
CCN(C(C)=O)c1cnc(C=NNC(N)=S)c2ccccc12,-22%,119,4.6µM*,?,3.7µM*
COc1cc(OC)c(OC)cc1CN1CCc2nc(N3CCN(C)CC3)ncc2C1,.,.,-5%,.,-8%
Cc1nc(NCCc2ccc(O)cc2)c2nnn(Cc3ccccc3)c2n1,?,-28,15µM*,?,?
Cc1noc(NS(=O)(=O)c2ccc(NC(=O)c3cc(F)c(F)c(F)c3F)cc2)c1C,1%,9,-4%,11%,-1%
COc1cccc(NC(=O)CSc2nc3ccccc3c(=O)n2C)c1,-1%,-15,23µM*,?,16µM*
Cc1oc(=O)c(NC(=O)c2cccc(Cl)c2)cc1C(=O)c1ccccc1,?,?,21µM*,?,29µM*
CCCn1c(SCc2nc3sc(C)c(C)c3c(=O)[nH]2)nc2ccccc2c1=O,2%,-8,15µM*,6%,?
SMILES,HT1080NT lethal,IL1B secr inh,DT40 TDP1 no CPT,HT1080 IDH1KD tx,TDP1 cell CPT
COc1ccc(N(Cc2cccs2)C(=O)COc2cccc(C)c2C)cc1,.,.,18µM*,.,?
Cc1ccc(S(=O)(=O)N(C)C[C@H]2OCCCC[C@@H](C)Oc3ccc(N(C)C)cc3C(=O)N([C@H](C)CO)C[C@@H]2C)cc1,-4%,4,21µM*,-8%,?
COc1ccc2c(c1)OC(C)CN(CCNC(=O)c1cc3cc(F)ccc3[nH]1)C2 (stereo unspecified),.,.,?,.,7%[9.04 µM]
O=C(NCCc1ccccc1)C1CCC(CNS(=O)(=O)c2ccccc2)CC1 (stereo unspecified),-3%,62,15%,-11%,-29%
CN(C)CCCN1c2ccccc2CCc2ccccc21,-2%,?,.,-4%,.
CCOC(=O)Cn1nc(N2CCN(c3ccc(F)cc3)CC2)ccc1=O,.,.,?,.,-15%
Cc1ccccc1-c1cc(C(=O)NCc2cccc(Br)c2)nn1CC1CC(c2cccc([N+](=O)[O-])c2)=NO1 (stereo unspecified),-7%,-7,?,-6%,-26%
COc1cccc(CN(C)C(=O)c2ccc(Cl)c(S(=O)(=O)N3CCCCCC3)c2)c1OC,0%,-53*,?,-10%,?
Cc1cnc(CN(C)C(=O)C2CCC(=O)N(CCc3ccc(Cl)cc3)C2)[nH]1 (stereo unspecified),3%,0,6%,1%,-2%
O=C(Nc1ccc(Cl)cc1)N1CCCN(Cc2ccccc2F)C1,?,?,?,13µM*,25µM*
O=C(Nc1ccc(Cl)cc1Cl)[C@@H]1CC=C[C@@H]2CCN(Cc3ccccc3)C(=O)[C@@H]21,.,.,?,.,10µM*
CCN(CC)CCN(C(=O)CCS(=O)(=O)c1ccccc1)c1nc2c(C)cc(C)cc2s1,-1%,-90*,7.3µM*,0%,16µM*
CC1(C)CC(=O)c2cc(C(=O)Nc3ccc(Br)cc3)c(=O)n(-c3ccc(Cl)cc3)c2C1,.,.,5%,.,-1%
C=CCN(CC=C)C(=S)Nc1ccccc1,10%,1,2%,1%,-25%
O=[N+]([O-])c1ccc(Cl)c(S(=O)(=O)N2CCCCCC2)c1,6%,11,?,7%,3%
Cc1ccccc1N(CC(=O)NCC1CCCO1)C(=O)CCC(=O)Nc1nccs1 (stereo unspecified),4%,7,-23%,6%,1%
COc1ccc(/C=C2\Sc3ccc(C(=O)NCCN4CCCCCC4)cc3N(C)C2=O)cc1,9%,-26,23µM*,5%,?
CC(=O)C1=C(C)NC(SCC(=O)c2ccc(Cl)cc2Cl)=C(C#N)C1c1ccco1 (stereo unspecified),?,-54*,?,?,?
O=C(COC(=O)C1CC(=O)N(Cc2ccccc2)C1)c1ccc(F)cc1 (stereo unspecified),16%,12,-16%,25%,2%
